High-throughput results: PubChem, National Center for Advancing Translational Sciences (NCATS)
Tb PYK inh = blocks Trypanosoma brucei pyruvate kinase; Q57TT1; TbPYK enzyme, Kinase-Glo Plus ATP luminescence, 45 min; Potency, µM (titrated, usually from 76.8 µM), actives largely listed as inhibitors; 410,000 tested, 0.12% active; also: nearly all actives have a fitted effect of over 50% in size
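Assay buffer: 50 mM TEA pH 7.2, 100 mM KCl, 10 mM MgCl2, 0.05% BSA, 0.01% Tween-20. Pyruvate kinase from T. brucei plus substrate met compound, then ADP (130 uM final). Luminescence was read post 45 min RT.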
FBPA Giardia inh = blocks Giardia fructose-bisphosphate aldolase activity; purified Giardia FBPA; A8B2U2; 290,000 tested, 0.71% active; Potency, µM (titrated, usually from 59.6 µM), usual class: inhibitors; also: nearly all actives have a fitted effect of over 55% in size
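Giardia FBPA (40 nM reagent) was preincubated 10 min at RT with compound (up to 57.5 uM final), then substrate plus GAPDH/TPI/NAD/arsenate coupling system with diaphorase/resazurin was added; resorufin fluorescence (525/598 nm) was read after 20 min.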
Shiga inhibitor = inhibitors of Shiga toxin in Vero cells | 290,000 tested, 9.2% active | AID 2315 | Vero cells, Shiga toxin protein synthesis inhibition reporter | inhibition, % at 38.7 µM; in the data active = inhibition mostly above about 28%, no sharp cut-off; inactive = mostly below about 43%
LmPK inh = inhibitors of Leishmania mexicana pyruvate kinase; purified LmPK, Kinase-Glo ATP luminescence, 1 h; Potency, µM (titrated, usually from 57.5 µM), actives largely listed as inhibitors; 290,000 tested, 0.37% active
Target sequence (Q27686 whole entry, looked up): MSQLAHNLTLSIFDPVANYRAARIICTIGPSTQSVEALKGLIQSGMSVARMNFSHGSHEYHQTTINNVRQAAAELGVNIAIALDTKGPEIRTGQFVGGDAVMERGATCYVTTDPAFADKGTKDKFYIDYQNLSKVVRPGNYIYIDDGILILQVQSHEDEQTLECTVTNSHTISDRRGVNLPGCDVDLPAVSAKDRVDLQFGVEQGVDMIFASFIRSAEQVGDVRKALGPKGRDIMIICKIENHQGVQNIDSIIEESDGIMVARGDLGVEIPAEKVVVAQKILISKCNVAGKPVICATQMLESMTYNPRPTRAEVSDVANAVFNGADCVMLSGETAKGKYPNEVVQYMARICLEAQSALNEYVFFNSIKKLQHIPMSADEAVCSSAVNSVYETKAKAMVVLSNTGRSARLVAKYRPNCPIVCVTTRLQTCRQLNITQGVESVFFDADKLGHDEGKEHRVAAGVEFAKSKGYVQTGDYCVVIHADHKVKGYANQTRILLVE
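0.1 nM LmPK, 0.5 mM PEP, 0.1 mM ADP; 50 mM imidazole pH 7.2, 7 mM MgCl2, 50 mM KCl; 1 h RT. Kinase-Glo luminescence readout, normalized to no-enzyme (full inhibition) and uninhibited wells.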
CHX counter = affects cycloheximide protein synthesis inhibition readout, counter-screen. cell reporter, cycloheximide protein synthesis inhibition counterscreen. max response, %. 300,000 tested, 12% active; in the data active = max response mostly above about 13%, no sharp cut-off; inactive = mostly below about 14%; also: read at 38.3 µM for the half of the compounds with a filed dose
RE007 growth inh = less growth of the S. pombe RE007 Vpr strain; S. pombe RE007 Vpr strain, BacTiter-Glo ATP luminescence, 24 h; Potency, µM (doses to about 92.2 µM), actives largely listed as inhibitors; 360,000 tested, 0.21% active; active = well fitted falling curve with a large enough effect; also: nearly all actives have a fitted effect of over 50% in size
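Fission yeast RE007 carrying one integrated HIV-1 vpr copy, seeded at OD 0.01 in PMG+AL medium with 23 nL pinned compound. Grown 24 h at 30 degrees; viability read by BacTiter-Glo luminescence after 5 min.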
Of the large screens only hits and unclear results are named; the others gave an inactive call. Shown is part of a subset that was picked to be rich in hits. Unless noted, calls follow the shape of the dose curve; as a rule, active = well fitted curve in the direction sought with a large enough effect; inconclusive = small, poorly fitted or top-dose-only effect, or another doubt; inactive = no such curve, though single readings can be large; an effect the other way counts as inactive or inconclusive.

Cc1onc(-c2ccccc2)c1C(=O)N/N=C/c1cc(Br)c(Br)o1	none
Cc1ccc(-c2cc(C(=O)OCC(=O)c3ccccc3)c3cccc(Cl)c3n2)cc1	none (no result: FBPA Giardia inh, Shiga inhibitor, LmPK inh, CHX counter, RE007 growth inh)
CNc1nnc(-c2cc3ccccc3oc2=O)s1	Shiga inhibitor 83, CHX counter 38
COc1cnc(SCc2ccc(Cl)cc2)nc1Cl	none
O=c1[nH]c2ccccc2c(O)c1-[n+]1ccccc1	none
COc1ccc(-c2cc(C(=O)Nc3cccnc3)no2)cc1OC	Shiga inhibitor 60, CHX counter 32
Cn1c2ccccc2c(=O)c2ccc(C#CC3(O)CCCCC3)cc21	Shiga inhibitor 41.2, CHX counter 34.9
C/C(=N\Nc1nc(Cl)c(Cl)cc1Cl)c1ccc(S(=O)(=O)NCc2ccco2)cc1	Shiga inhibitor 122, CHX counter 69
COC(=O)Cc1ccc(NC(C)=O)cc1	none (no result: FBPA Giardia inh, Shiga inhibitor, LmPK inh, CHX counter)
CC1(C)Cc2c(sc(NC(=S)NC(=O)c3ccccc3)c2C(=O)O)CO1	none
COc1cccc(NC(=O)CN(c2cccc(C(F)(F)F)c2)S(C)(=O)=O)c1	none
Cc1cc2c(Nc3ccccc3O)ncnc2s1	none (no result: FBPA Giardia inh, Shiga inhibitor, LmPK inh, CHX counter)
CCC(=O)N1CCc2cc(S(=O)(=O)NCCC(=O)Nc3ccc(OC)c(Cl)c3)ccc21	none (no result: FBPA Giardia inh, Shiga inhibitor, LmPK inh, CHX counter, RE007 growth inh)
O=C(Nc1ccccc1)C1=C[C@@H](c2ccccc2)C[C@@H](OCc2ccc(CO)cc2)O1	Shiga inhibitor 81, CHX counter 57
CS(=O)(=O)N1CCN(c2ccc(NC(=O)c3cc4ccccc4o3)cc2)CC1	CHX counter 18.8
CCOc1ccc(NC(=O)Cn2c3ncccc3c(=O)n2-c2ccc(CC)cc2)cc1	none (no result: FBPA Giardia inh, Shiga inhibitor, LmPK inh, CHX counter, RE007 growth inh)
O=C(Nc1cccc(-c2cn3c(n2)SCC3)c1)c1ccc2ccccc2n1	Shiga inhibitor 133, CHX counter 45
Cc1cccc(C(=O)Nc2sc3c(c2C#N)CCCCC3)c1	Shiga inhibitor 84.7, CHX counter 43.5
COC(=O)c1sc2cccc(F)c2c1S(=O)(=O)N1CCN(c2ccc(C)cc2C)CC1	none (no result: FBPA Giardia inh, Shiga inhibitor, LmPK inh, CHX counter, RE007 growth inh)
C/C(=C\C(=O)c1ccccc1)Nc1ccc(Br)c(Cl)c1	CHX counter 23 (no result: FBPA Giardia inh)
C/C=C/c1ccc2oc(-c3ccc(O)cc3)c(C)c2c1	none (no result: Tb PYK inh, Shiga inhibitor, LmPK inh, CHX counter, RE007 growth inh)
O=C(Nc1ccc(Oc2ccccc2)cc1)C1CCN(c2ncccn2)CC1	none
CCOC(=O)c1cccc(NC(=O)CN2C(=O)CC(C)(C)Sc3ccccc32)c1	none (no result: FBPA Giardia inh, Shiga inhibitor, LmPK inh, CHX counter, RE007 growth inh)
O=C(Nc1ccc(OCc2ccccc2)cc1)Nc1ccccc1C(=O)NCCCN1CCOCC1	Tb PYK inh inconclusive, Shiga inhibitor 48, LmPK inh 14µM, CHX counter 35
CCN=c1scc(-c2ccco2)n1/N=C/c1ccc(OC)c(O)c1	Shiga inhibitor 139, CHX counter 54
CC(C)c1ccc(N(C(=O)c2ccco2)C(C(=O)NC2CCCC2)c2ccncc2)cc1 (centres undefined)	Shiga inhibitor 73, CHX counter 33
COCc1nc(-c2ccc(-c3ccc(OC)cc3)nc2OC)no1	Shiga inhibitor active, CHX counter 47
O=C(CN1CCCCC1)Nc1nnc(-c2ccc([N+](=O)[O-])cc2)s1	CHX counter 21
O=C(Cc1csc2ccccc12)NCc1cccc(Br)c1	none (no result: FBPA Giardia inh, Shiga inhibitor, LmPK inh, CHX counter, RE007 growth inh)
O=C(c1cnn(-c2ccccc2)c1)c1cc(F)ccc1O	Shiga inhibitor 83, CHX counter 43
O=C(COC(=O)c1c2c(nc3ccccc13)CCCCC2)c1ccc(Cl)s1	Shiga inhibitor 78
COc1ccc(C(=O)c2ccc(C)cc2)c(O)c1	none (no result: FBPA Giardia inh, Shiga inhibitor, LmPK inh, CHX counter, RE007 growth inh)
O=C1C(Cl)=C(Nc2ccc(F)cc2)C(=O)N1CCc1ccccc1	Shiga inhibitor 81.7, CHX counter 59.4
COc1ccc(N(CC(=O)NCc2ccccc2Cl)S(=O)(=O)c2c(C)[nH]c(=O)[nH]c2=O)cc1	none (no result: FBPA Giardia inh, Shiga inhibitor, LmPK inh, CHX counter, RE007 growth inh)
O=C(CCN1C(=O)c2ccccc2C1=O)Nc1nc2ccccc2s1	CHX counter 19
CCCOC(=O)c1ccc(NC(=O)c2ccc(Br)o2)cc1	Shiga inhibitor 52.3, CHX counter 56.3, RE007 growth inh inconclusive
Fc1ccc(CSc2nc3ncccc3[nH]2)cc1	Shiga inhibitor 71, CHX counter 30
